Experimental findings from PubChem BioAssay AID1845227 (National Center for Advancing Translational Sciences (NCATS), 2023) are described below.

Inconclusive results are not listed. Where a call stands in place of a potency, no number is given. The source made the active and inactive calls. Calls follow the shape of the dose curve; as a rule, active = well fitted inhibition curve with a large enough effect; inconclusive = small, poorly fitted or top-dose-only effect; inactive = no such curve, though single readings can be large or run the other way.
Potency is read from the fitted curve at half-maximal effect.

The assay addresses Luciferin 4-monooxygenase (Photinus pyralis) (UniProt P08659). Put plainly: Confirmatory firefly luciferase (FLuc) qHTS assay for identification of artifact compounds. The note with it: purified FLuc enzyme, luminescence, 5 min; series mostly up to 38.9 µM. The text has this:
PI: Alexander Tropsha Ph.D. UNC Eshelman School of Pharmacy University of North Carolina, Chapel Hill, North Carolina Hits from high-throughput screening (HTS) of chemical libraries are often false positives due to their interference with the assay detection technology. In response to this problem, we generated the largest publicly available library of chemical liabilities and developed a free webtool to predict HTS artifacts, both of which are described herein. More specifically, we generated, curated, and integrated HTS datasets for thiol reactivity, redox activity, and luciferase (firefly and nano) activity. Using these curated datasets, we developed and validated several Quantitative Structure-Interference Relationship (QSIR) models to predict nuisance behavior. […] These models were employed for virtual profiling of the National Center for Advancing Translational Science's (NCATS) in-house library, and 256 compounds for each assay were selected for the experimental validation of nuisance behavior. The BA for these external predictions ranged from 58 to 78% for compounds within the applicability domains of the models. […] The models developed in this study, along with aggregation models previously developed by our group (SCAM Detective) were implemented in "Liability Predictor," an online tool which may be used as part of chemical library design or for triaging HTS hits. Both the models and the curated datasets are publicly available at https://liability.mml.unc.edu/.
PROTOCOL TABLE SEQUENCE No. (e.g., 1, 2, 3, etc.); […] (e.g., Cells, Incubation, Reagent, etc.); VALUE; DESCRIPTION. 1; Reagent; 3 uL; Luciferase substrate mixture. 2; Compounds and control; 16 nL; Kalypsis pin tool (Wako USA) equipped with a 1536-well pin head. 3; Incubation; 15 min. 4; Reagent; 1 uL; Luciferase enzyme. 5; Incubation; 5 min. 6; Detection; Luminescence, ViewLux microplate reader. NOTES (numbers refer to Sequence numbers above) 1. 3 uL of luciferase substrate mixture containing D-luciferin and ATP (final concentrations of 10 uM and 10 uM, respectively) in assay buffer (10 mM Mg-acetate, 0.01% Tween-20, 0.05% bovine serum albumin, 50 mM Tris acetate, pH 7.6) was dispensed into all wells of a 1536-well assay plate (solid-bottom white plate; Greiner Bio One, Monroe, NC). 2. A Wako Pin-tool (Wako Automation, Richmond, VA) was used to transfer 16 nL of compounds (consisting of 7-plates in qHTS format, final concentration range 18.3 nM to 114 uM) or control PTC124 (final concentration range 1.22 nM to 40 uM). 3. 15 min. incubation at room temperature protected from light. 4. 1 uL of luciferase enzyme (final concentration 10 nM, Photinus pyralis luciferase) or buffer was dispensed for a final assay volume of 4 uL. 5. Plates were centrifuged (121xg, 15 seconds) and incubated for 5 minutes. 6. Samples were read for luminescence on a ViewLux CCD imager (PerkinElmer). Data were normalized to no-enzyme (0% activity) and no-inhibitor (DMSO; 100%) controls and the resulting percent inhibition data were fitted to a 4-parameter Hill equation using NCATS in-house software.
(Quantitative high-throughput screening tests each substance at several concentrations.)
For the molecule `O=C(O)c1cc[c]([Hg][S]c2ncnc3nc[nH]c23)cc1`, the Potency was 12.2 µM (active).
For the molecule `CC(=O)OCC(=O)[C@H]1CC[C@H]2[C@@H]3CC[C@H]4C[C@H](O)CC[C@]4(C)[C@H]3C(=O)C[C@]12C`, the Potency entry is “inactive”.
As for `C[C@@]12CCC(OS(=O)(=O)O)C[C@@H]1CCC1C2CC[C@]2(C)C(=O)CCC12` (stereo not given in full), the entry is “inactive”; as for `CN(C)[C@@H]1C(=O)C(C(N)=O)=C(O)[C@@]2(O)C(=O)C3=C(O)c4c(O)ccc(Cl)c4[C@@](C)(O)[C@H]3C[C@@H]12`, “inactive”.
The entry for `COC(=O)[C@]1(C)CC[C@@]2(C)CC[C@@]3(C)C4=CC=C5C(=CC(=O)C(O)=C5C)[C@@]4(C)CC[C@@]3(C)C2C1` (stereo not given in full) is “inactive”.
